In all, about 5,500 compounds went through this assay and about 2,000 (36%) were called active. Inconclusive results (about 18%) are left out. Rule as the data show it: active = normalized growth mostly below about 0.91 (no sharp cut-off); inconclusive = no clear call, values can overlap the other calls; inactive = mostly above about 0.92. Some of the results follow.
Assay: chemical genetic growth profiling, strain panel (AID 1159580);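 also: tested at 20 µM; growth read once vehicle control cultures reached saturation at 30 °C; 1 = growth at the plate median or of vehicle wells; lower values mean less growth of the strain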
Details: S. cerevisiae deletion strains, growth OD

Measured: normalized growth

CC1OC(=O)C(C(C)C)NC(=O)C(C(C)C)OC(=O)C(C(C)C)NC(=O)C(C)OC(=O)C(C(C)C)NC(=O)C(C(C)C)OC(=O)C(C(C)C)NC(=O)C(C)OC(=O)C(C(C)C)NC(=O)C(C(C)C)OC(=O)C(C(C)C)NC1=O (stereo unspecified)
inactive: locus YLR357W, strain rsc2, active compounds read low 0.891 | locus YNL248C, strain rpa49, active compounds read low 0.944
active: locus YAL021C, strain ccr4, active compounds read low 0.202 | locus YAL026C, strain drs2, active compounds read low 0.544 | locus YAL030W, strain snc1, active compounds read low 0.326 | locus YBL061C, strain skt5, active compounds read low 0.229 | locus YBR009C, strain hhf1, active compounds read low 0.223 | locus YBR023C, strain chs3, active compounds read low 0.23 | locus YBR171W, strain sec66, active compounds read low 0.54 | locus YBR231C, strain swc5, active compounds read low 0.286 | locus YBR279W, strain paf1, active compounds read low 0.544 | locus YCL011C, strain gbp2, active compounds read low 0.28 | locus YCL016C, strain dcc1, active compounds read low 0.238 | locus YCL069W, strain vba3, active compounds read low 0.51 | locus YCR088W, strain abp1, active compounds read low 0.51 | locus YDL005C, strain med2, active compounds read low 0.332 | locus YDL040C, strain nat1, active compounds read low 0.468 | locus YDR001C, strain nth1, active compounds read low 0.615 | locus YDR069C, strain doa4, active compounds read low 0.383 | locus YDR137W, strain rgp1, active compounds read low 0.144 | locus YDR159W, strain sac3, active compounds read low 0.318 | locus YDR195W, strain ref2 0.336 | locus YDR297W, strain sur2, active compounds read low 0.404 | locus YDR334W, strain swr1, active compounds read low 0.494 | locus YDR335W, strain msn5, active compounds read low 0.697 | locus YDR392W, strain spt3, active compounds read low 0.148 | locus YEL003W, strain gim4, active compounds read low 0.357 | locus YEL037C, strain rad23, active compounds read low 0.673 | locus YEL061C, strain CIN8 (second series), active compounds read low 0.448 | locus YER015W, strain faa2, active compounds read low 0.205 | locus YER016W, strain bim1, active compounds read low 0.259 | locus YER111C, strain swi4, active compounds read low 0.639 | locus YER155C, strain BEM2 (second series), active compounds read low 0.6 | locus YFR010W, strain ubp6, active compounds read low 0.535 | locus YGL167C, strain pmr1, active compounds read low 0.166 | locus YGL173C, strain kem1, active compounds read low 0.157 | locus YGL227W, strain vid30, active compounds read low 0.599 | locus YGL240W, strain doc1, active compounds read low 0.112 | locus YGL253W, strain hxk2, active compounds read low 0.243 | locus YHR013C, strain ard1, active compounds read low 0.159 | locus YHR027C, strain rpn1, active compounds read low 0.331 | locus YHR142W, strain chs7, active compounds read low 0.342 | locus YJL092W, strain hpr5, active compounds read low 0.556 | locus YJL095W, strain BCK1 (second series), active compounds read low 0.266 | locus YJL115W, strain asf1, active compounds read low 0.79 | locus YJL129C, strain trk1, active compounds read low 0.251 | locus YJL154C, strain vps35, active compounds read low 0.688 | locus YJL164C, strain tpk1, active compounds read low 0.267 | locus YJL166W, strain qcr8, active compounds read low 0.115 | locus YJL187C, strain SWE1, active compounds read low 0.343 | locus YKL160W, strain elf1, active compounds read low 0.278 | locus YKR026C, strain gcn3, active compounds read low 0.65 | locus YKR091W, strain srl3, active compounds read low 0.476 | locus YLL001W, strain dnm1, active compounds read low 0.499 | locus YLL026W, active compounds read low 0.301 | locus YLL041C, strain sdh2, active compounds read low 0.368 | locus YLR027C, strain aat2, active compounds read low 0.27 | locus YLR221C, strain rsa3, active compounds read low 0.326 | locus YLR258W, strain gsy2, active compounds read low 0.349 | locus YLR262C, strain YPT6 (second series), active compounds read low 0.132 | locus YLR320W, strain mms22, active compounds read low 0.18 | locus YLR342W, strain FKS1, active compounds read low 0.115 | locus YLR370C, strain arc18, active compounds read low 0.395 | locus YLR384C, strain iki3, active compounds read low 0.464 | locus YML120C, strain ndi1, active compounds read low 0.389 | locus YMR058W, strain fet3, active compounds read low 0.486 | locus YMR125W, strain sto1, active compounds read low 0.835 | locus YMR129W, active compounds read low 0.411 | locus YMR205C, strain PFK2, active compounds read low 0.278 | locus YMR231W, strain pep5, active compounds read low 0.193 | locus YNL071W, strain lat1, active compounds read low 0.0873 | locus YNL209W, strain ssb2, active compounds read low 0.237 | locus YNL322C, strain KRE1 (second series), active compounds read low 0.463 | locus YNR049C, strain mso1, active compounds read low 0.563 | locus YOR001W, strain rrp6, active compounds read low 0.497 | locus YOR070C, strain gyp1, active compounds read low 0.216 | locus YOR080W, strain dia2, active compounds read low 0.381 | locus YOR083W, strain WHI5, active compounds read low 0.318 | locus YOR106W, strain vam3, active compounds read low 0.331 | locus YOR265W, strain rbl2, active compounds read low 0.288 | locus YOR270C, strain vph1, active compounds read low 0.227 | locus YOR290C, strain snf2, active compounds read low 0.61 | locus YPL051W, strain arl3, active compounds read low 0.125 | locus YPL078C, strain atp4, active compounds read low 0.14 | locus YPL106C, strain sse1, active compounds read low 0.359 | locus YPL240C, strain hsp82, active compounds read low 0.412

— PubChem BioAssay AID1159580 (chemical genetic matrix, 2015)
